# Assay outcomes (PubChem BioAssay)
# An excerpt weighted towards active compounds, which were near 2.6% of everything screened.
# CRFBP-R2 block: antagonists of CRF-binding protein/CRF-R2 receptor complex. HEK293 CRF-R2/CRF-BP, CRF-induced calcium fluorescence. inhibition, % at 11.8 µM. AID 588475. actives 0.59% (n = 350,000);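 active means inhibition of the ligand-induced calcium signal above about 50% at the single tested concentration, limit read from the data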
# IDE inh: inhibitors of human insulin-degrading enzyme in cells; inhibition, % at 5.59 µM; P14735; HEK cells, FAbetaB cleavage, fluorescence polarization; actives 0.41% (n = 320,000);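 active means percent inhibition above the average of all tested compounds plus 3 SD, set per screening campaign, cut at about 16% in these data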;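 further: IDE supplied by intact live HEK cells; FP after avidin binding of uncleaved biotin substrate so inhibition keeps polarization high; 0% = DMSO wells and 100% = 60 µM reference IDE inhibitor Ii1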
# Target sequence (P14735 whole entry, looked up): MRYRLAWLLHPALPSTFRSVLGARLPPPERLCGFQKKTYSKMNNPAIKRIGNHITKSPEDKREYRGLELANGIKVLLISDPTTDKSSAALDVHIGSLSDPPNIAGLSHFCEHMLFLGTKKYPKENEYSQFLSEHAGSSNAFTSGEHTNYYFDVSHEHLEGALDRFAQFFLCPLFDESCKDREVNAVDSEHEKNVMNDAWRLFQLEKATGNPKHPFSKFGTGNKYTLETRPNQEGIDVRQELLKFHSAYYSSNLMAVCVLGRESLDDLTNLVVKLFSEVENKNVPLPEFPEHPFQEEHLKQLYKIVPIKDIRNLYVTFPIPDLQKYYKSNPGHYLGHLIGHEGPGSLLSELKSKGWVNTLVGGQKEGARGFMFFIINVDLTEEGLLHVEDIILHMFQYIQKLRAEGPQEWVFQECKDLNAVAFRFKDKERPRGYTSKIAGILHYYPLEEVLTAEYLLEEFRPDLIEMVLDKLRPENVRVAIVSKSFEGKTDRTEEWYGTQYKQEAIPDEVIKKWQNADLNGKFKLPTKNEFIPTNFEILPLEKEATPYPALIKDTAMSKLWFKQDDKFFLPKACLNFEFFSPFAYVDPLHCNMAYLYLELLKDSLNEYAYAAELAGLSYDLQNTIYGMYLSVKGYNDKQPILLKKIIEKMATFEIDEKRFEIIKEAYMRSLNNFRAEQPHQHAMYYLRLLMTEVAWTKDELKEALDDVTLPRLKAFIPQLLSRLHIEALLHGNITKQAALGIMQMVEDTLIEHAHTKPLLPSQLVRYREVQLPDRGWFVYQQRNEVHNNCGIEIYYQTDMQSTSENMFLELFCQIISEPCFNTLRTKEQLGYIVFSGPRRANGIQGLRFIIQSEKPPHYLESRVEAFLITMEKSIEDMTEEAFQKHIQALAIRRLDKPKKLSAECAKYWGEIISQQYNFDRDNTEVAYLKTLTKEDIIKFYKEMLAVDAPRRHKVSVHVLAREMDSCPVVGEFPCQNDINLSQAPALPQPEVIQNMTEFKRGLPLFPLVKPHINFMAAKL
# CRFR2-BP ag: CRF-BP/CRF-R2 complex agonism | HEK293 CRF-R2/CRF-BP, calcium dye fluorescence (FLIPR); percent of saturating CRF peptide response | activation, % at 13.2 µM | actives 0.46% (n = 350,000);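 active means activation of at least 50%, plus an integration ratio under a set limit after plate pattern correction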;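 further: plate controls were neutral control wells without compound for no effect and CRF at EC100 for full effect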
# Myeloid diff MLP: promotes myeloid progenitor differentiation; ER-HoxA9 myeloid progenitors, lysozyme-GFP differentiation, flow cytometry; calls only at 10 µM; actives 1% (n = 360,000); AID 624256;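 active means normalized GFP-positive differentiation at or above the plate's own cutoff, the solvent-only control mean plus 3 SD; inconclusive means no clear call, values can overlap the other calls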;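 further: cells exposed to compound for four days before flow analysis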
# TPT1 inh: inhibitors of Candida albicans tRNA 2'-phosphotransferase TPT1 | recombinant caTPT1, FP RNA substrate dephosphorylation | inhibition, % at 5 µM | actives 0.81% (n = 300,000) | AID 1962;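 active means inhibition above the mean of all tested compounds plus 3 SD, set per screening campaign, cut at about 24% in these data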;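 further: plate controls were DMSO alone for no effect and ferristatin control at 100 nM for full effect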
# IDE cell activ: boosts human insulin-degrading enzyme activity in HEK cells; P14735; FAbeta-B cleavage, fluorescence polarization; 0% vehicle, 100% cell-free pure enzyme wells; activation, % at 5.96 µM; actives 0.073% (n = 340,000); AID 493087;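 active means activation above the mean of all tested compounds plus 3 SD, set per screening campaign, cut at about 17% in these data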
# * = called active by the depositor; i = inactive; ? = inconclusive; · = not tested or not shown; + = active, no number.
SMILES,CRFBP-R2 block,IDE inh,CRFR2-BP ag,Myeloid diff MLP,TPT1 inh,IDE cell activ
C1CN(P2(N3CC3)=NP(N3CC3)(N3CC3)=NP(N3CC3)(N3CC3)=N2)CCO1 (stereo unspecified),-11,·,-1,i,·,·
CN1C(=O)/C(=C/c2ccc(Cl)s2)C(=O)NC1=S,-29,4,2,+,8,-12
CSc1ncc(/C=C2/C(=O)NC(=O)N(C)C2=O)cn1,33,-2,-1,i,8,3
O=C1NC(=O)C(=Cc2cn(CCOc3ccc4c(c3)OCO4)c3ccccc23)C(=O)N1,-57,-1,59*,i,17,-2
CCCCn1c(O)c(C(C)=NCCc2c[nH]c3ccccc23)c(=O)[nH]c1=O,-41,4,0,i,-2,6
Cc1ccc2c(c1)Oc1ccccc1N=C2,65*,·,1,i,·,·
COc1ccccc1N1CCN(Cc2c(F)cccc2Cl)CC1,61*,-1,0,i,3,5
CCC(C)(O)C(=O)OC1C(=O)OC2CC3C(C)=CC(O)C(O)C3(C)C3C4(O)OCC23C1C(C)C4O (stereo unspecified),·,·,·,i,·,·
Cc1nn(Cc2ccccc2)c(Cl)c1C(=O)NC1CCCc2ccccc21 (stereo unspecified),90*,0,2,i,0,1
CCOC(=O)Cn1cc(C=C2C(=O)N(C)C(=O)N(C)C2=O)c2ccccc21,-49,4,66*,i,23,5
O=C1/C(=C\c2ccc(Cl)c(Cl)c2)N2CCC1CC2,-17,3,0,i,4,0
CNc1ccc2nc3ccccc3[n+](C)c2c1,0,-3,0,?,-50,3
CN1CCC(C)(O)C2CCCCC21 (stereo unspecified),-7,1,1,i,0,1
Cn1cc(/C=C2\C(=O)NC(=O)N(c3ccccc3)C2=O)c2ccccc21,-71,-1,115*,i,0,-2
COCCCNC(=O)c1c(N)n(Cc2ccco2)c2nc3ccccc3nc12,0,5,6,i,11,·
O=C1NC(=S)N(c2ccc(F)cc2)C(=O)/C1=C/c1ccco1,·,3,·,·,78*,·
COc1ccc(N2C(=O)/C(=C/c3ccc(C)o3)C(=O)NC2=S)cc1,-2,·,3,i,·,-2
CCC1(CCC(C)C)C(=O)NC(=S)NC1=O,-16,·,3,i,·,6
CCCCc1ccc(C(=O)O)nc1,-4,2,-1,+,4,4
CNP(=O)(Oc1ccccc1)OC12CC3CC(CC(C3)C1)C2 (stereo unspecified),78*,-2,2,i,0,1
Cc1ccc([C@@H]2C[C@H]3[C@@H](CN2S(=O)(=O)c2ccc(Cl)cc2)C(=O)C[C@@H](c2ccccc2F)N3S(=O)(=O)c2ccc(C)cc2)cc1,-7,·,0,i,·,·
C=C(CC1CC(O)[C@]2(C)OC3CC4OC5C[C@]6(C)O[C@]7(C)CCC8OC9C[C@]%10(C)OC%11C(C)=CC(=O)OC%11CC%10OC9C[C@@H](C)C8OC7CC6O[C@]5(C)C/C=C\C4OC3CC2O1)C(=O)O (stereo partly specified),-4,1,2,i,1,1
Cn1c(O)c(/C=N/NC(=O)c2ccncc2)c(=O)[nH]c1=S,-1,-5,1,i,-4,·
CN(C(=O)Oc1ccc(C(=O)c2ccc(Cl)cc2)cc1)c1ccccc1,50*,6,9,i,-2,2
CN(C)C1=NP(N(C)C)(N(C)C)=NC(c2ccccc2)=N1,52*,4,-1,i,-1,-3
SMILES,CRFBP-R2 block,IDE inh,CRFR2-BP ag,Myeloid diff MLP,TPT1 inh,IDE cell activ
Cc1nc2cc(OC(=O)N(C)Cc3cccc(-c4ccncc4)c3)ccc2s1,·,·,·,i,·,·
CC(=O)N1N=C2C3CCN(CC3)C2C1c1cccc2ccccc12 (stereo unspecified),-132,1,81*,i,-1,2
CC1([N+](=O)[O-])COP(=O)(Nc2cccc(Br)c2)OC1 (stereo unspecified),-7,·,3,+,·,-6
COC(=O)C1=C(c2cccc(OCc3ccccc3)c2)C[C@@H]2CC[C@H]1N2C(=O)NCc1cc(C)oc1C(F)(F)F,15,6,4,i,·,4
Cc1cc(N(CCCl)CCCl)ccc1C=NNC(=O)Cc1cc(=O)oc2cc(O)ccc12,-5,·,1,+,·,2
COC(=O)N1Cc2ccccc2-n2nncc2C1,-6,·,-1,i,·,·
CCOC(=O)c1cnc(SCc2ccc(Cl)c(Cl)c2)nc1N1CC1,-1,·,2,·,·,-1
CN1CCN(c2nc(N)c(Br)c(Cl)n2)CC1,3,-1,2,+,-1,0
Cc1ccc2c(c1)N(CCC(=O)N1CCC3(CC1)OCCO3)C(=O)CO2,-11,2,0,+,-1,-1
COC(=O)C1=C(c2cccc(C#N)c2)C[C@@H]2CC[C@H]1N2C(=O)N1CCC(C)CC1,10,5,-3,i,·,-3
NC(N)=N/N=C/c1ccc(N2CCOCC2)cc1,1,1,0,+,-2,3
CCCCCn1c(=O)c(C(=O)Nc2cc(C)ccn2)c(O)c2ccccc21,-1,-2,0,+,-1,5
CCN(CC)C(=O)Cn1cc(/C=C2\C(=O)NC(=O)N(c3ccccc3F)C2=O)c2ccccc21,-32,5,46,+,23,-2
CC1=Nc2ccccc2/C1=C/c1c(O)[nH]c(=O)[nH]c1=O,6,4,-2,i,3,4
COc1ccc2c(c1)C13CCN4CC5=CCOC6CC(=O)N2C1C6C5CC43 (stereo unspecified),·,·,·,i,·,·
CCCCCCCCn1sccc1=O,-21,11,8,+,·,-29
CN1Cc2cnnn2-c2ccccc2C1c1ccccc1 (stereo unspecified),5,·,-1,i,·,-8
c1cc2c(cc1N1CCCCC1)C1CC2CCN1 (stereo unspecified),-25,·,-4,i,·,4
O=C(O)CCn1cc(C=C2C(=O)NC(=O)NC2=O)c(-c2cc3ccccc3oc2=O)n1,4,1,1,i,2,-6
CC1=CC(=O)OC2CC3OC4C[C@@H](C)C5OC6CC7O[C@]8(C)C/C=C\C9OC%10CC%11OC(CC(C)C%12OCCO%12)CC(O)[C@]%11(C)OC%10CC9OC8C[C@]7(C)O[C@]6(C)CCC5OC4C[C@]3(C)OC12 (stereo partly specified),-32,2,75*,i,·,0
CNc1cc(Cl)c2nonc2c1[N+](=O)[O-],75*,·,1,?,·,2
Cc1c(CCC(=O)N2C[C@H]3C[C@@H](C2)c2cccc(=O)n2C3)c(=O)oc2c(C)c(O)ccc12,·,·,·,i,·,·
COC(=O)C1=C(C)NC(=S)NC1c1ccc(N(CCCl)CCCl)cc1Cl (stereo unspecified),17,·,2,·,·,-2
CN1CCN(c2ncnc(Cl)c2N)CC1,-4,·,-2,i,·,-1
